Only some compounds are listed: those with a hit (about 1.3% of all), similar ones and a draw of the others.
PLAP act: activates human placental alkaline phosphatase; activation fold at 20 µM; P05187; 96,000 tested, 1.2% active; purified PLAP enzyme, luminescent substrate read-out; active compounds read high; in the data active means activation fold above about 2
E coli WT exp: blocks growth of wild type E. coli BW25113; OD600 absorbance; growth inhibition, % at 100 µM; 98,000 tested, 0.15% active;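 active means growth inhibition above about 50% at one test dose, limit read from the data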;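 further: growth measured after 20 h incubation at 37 °C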
HePTP inhibitor: human HePTP phosphatase inhibition; inhibition, % at 20 µM; 110,000 tested, 0.64% active; recombinant HePTP phosphatase activity, OD absorbance; in the data active means inhibition above about 50%;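 further: plate controls were vehicle for no effect and reference inhibitor for full effect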
TNAP act mid DEA: human TNAP activation, intermediate phosphate acceptor | purified TNAP, CDP-star luminescence, 100 mM DEA, 30 min; active compounds read high; scale: 0 levamisole-inhibited, 1 vehicle-only enzyme | activation factor at 20 µM | 64,000 tested, under 10 active | P05186;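 active means activation factor of at least 2 at 20 µM, relative to controls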
Target sequence (P05186 whole entry, looked up): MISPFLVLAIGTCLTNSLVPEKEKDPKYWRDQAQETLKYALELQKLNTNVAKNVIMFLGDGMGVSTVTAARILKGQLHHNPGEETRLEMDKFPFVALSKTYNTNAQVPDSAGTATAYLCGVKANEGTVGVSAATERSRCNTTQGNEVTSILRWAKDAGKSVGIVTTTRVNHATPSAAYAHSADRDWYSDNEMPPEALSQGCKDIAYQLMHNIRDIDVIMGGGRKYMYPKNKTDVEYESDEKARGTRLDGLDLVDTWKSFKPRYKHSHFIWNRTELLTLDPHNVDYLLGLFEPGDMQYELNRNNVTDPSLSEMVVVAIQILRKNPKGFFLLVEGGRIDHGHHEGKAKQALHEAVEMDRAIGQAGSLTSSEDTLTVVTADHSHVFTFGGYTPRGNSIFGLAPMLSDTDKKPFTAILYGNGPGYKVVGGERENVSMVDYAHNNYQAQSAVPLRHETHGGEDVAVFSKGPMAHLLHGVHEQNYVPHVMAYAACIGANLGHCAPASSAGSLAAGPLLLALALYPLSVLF
* = called active by the depositor.

What do the screens show for `C=CCN1C(=O)NC(=O)C(=Cc2cccn2C)C1=O`?
HePTP inhibitor: 6

What do the screens show for `OC(COCc1ccc(Cl)cc1)CN1CC=C(c2ccccc2)CC1` (stereo unspecified)?
PLAP act: 1.5; E coli WT exp: 24; HePTP inhibitor: 7; TNAP act mid DEA: 0.9

What do the screens show for `COc1ccc(CN2C(=O)NC(=O)/C(=C\c3ccoc3)C2=O)cc1`?
HePTP inhibitor: 8

Results for Cc1ccc(CC2C(=O)N(C)C(=O)N(C)C2=O)s1 ?
PLAP act: 1; E coli WT exp: -8; HePTP inhibitor: -1; TNAP act mid DEA: 0.8

How did O=Cc1cn(Cc2c(Cl)cccc2Cl)c2ccccc12 do in these assays?
HePTP inhibitor: 8

Results for CC(C)CCn1c(=O)c(C(=O)Nc2ccccc2S(N)(=O)=O)c(O)c2ccccc21 ?
PLAP act: 1.6; E coli WT exp: -14

How did CN1CCC(N(C)c2nc(-c3ccccc3)nc3ccccc23)CC1 do in these assays?
PLAP act: 1.6; E coli WT exp: 2; HePTP inhibitor: 9; TNAP act mid DEA: 1

What do the screens show for `Oc1ccc(/C=N/NP(=S)(c2ccccc2)c2ccccc2)cc1O`?
PLAP act: 0.6; E coli WT exp: 3

What do the screens show for `C=CCN1C(=O)/C(=C\C=C\c2ccco2)C(=O)NC1=S`?
HePTP inhibitor: 102*

How did CCC(=NCc1cccnc1)c1c(O)n(Cc2ccccc2)c(=O)[nH]c1=O do in these assays?
PLAP act: 1.7; E coli WT exp: 4; HePTP inhibitor: 8; TNAP act mid DEA: 0.9

What do the screens show for `CCN1C(=O)/C(=C/c2cccn2C)C(=O)NC1=S`?
HePTP inhibitor: 100*

How did O=C1NC(=S)N(c2ccccc2)C(=O)/C1=C/c1ccco1 do in these assays?
HePTP inhibitor: 102*

What do the screens show for `CCOCCCN=Cc1c(O)n(Cc2ccccc2)c(=O)[nH]c1=O`?
PLAP act: 1; E coli WT exp: -1; HePTP inhibitor: -5; TNAP act mid DEA: 1

What do the screens show for `CCC(=NCCCn1ccnc1)c1c(O)n(Cc2ccccc2)c(=O)[nH]c1=O`?
PLAP act: 2.1*; E coli WT exp: 8

How did O=C1NC(=O)N(c2ccccc2)C(=O)/C1=C/c1ccoc1 do in these assays?
HePTP inhibitor: 7

What do the screens show for `CCN1C(=O)/C(=C/c2ccoc2)C(=O)NC1=S`?
HePTP inhibitor: 102*

Results for CCCOP(=O)(O)c1c([N+](=O)[O-])cc(C(F)(F)F)cc1[N+](=O)[O-] (tested in a mixture with another compound) ?
PLAP act: 0.9; E coli WT exp: 1

How did O=C1NC(=S)N(c2ccc(F)cc2)C(=O)/C1=C/c1ccc(Br)o1 do in these assays?
HePTP inhibitor: 104*

Results for Oc1c(Br)cc(Br)cc1CN1CCN(Cc2ccccc2)CC1 ?
PLAP act: 2*; E coli WT exp: -12

What do the screens show for `O=C1NC(=S)N(c2ccccc2F)C(=O)C1=Cc1ccco1`?
HePTP inhibitor: 103*

How did C=CCn1c(=O)c(C=Nc2cccc([N+](=O)[O-])c2)c(O)n(CCCC)c1=O do in these assays?
PLAP act: 1.2; E coli WT exp: 4

Results for CCN1/C(=C\C=C\C2=[N+](CC)c3ccccc3C2(C)C)C(C)(C)c2ccccc21 ?
PLAP act: 0.4; E coli WT exp: 55*

Results for CCCCCCCSc1cc(OC)c(CCNC)cc1OC ?
PLAP act: 1.5; E coli WT exp: 76*

How did CCOC(=O)c1cc(C)n(CCc2cnc[nH]2)c1C do in these assays?
PLAP act: 2.4*; E coli WT exp: 14; HePTP inhibitor: -2; TNAP act mid DEA: 0.9

What do the screens show for `Cc1ccc(C=C2C(=O)NC(=S)N(c3ccccc3F)C2=O)s1`?
HePTP inhibitor: 11

Results for CCC(=O)Nc1ccc(Cl)c(Cl)c1 ?
HePTP inhibitor: 3

How did O=C1NC(=O)N(c2ccc(Cl)cc2)C(=O)/C1=C/c1ccc(Br)o1 do in these assays?
HePTP inhibitor: 100*

What do the screens show for `Cc1ccccc1-n1c(O)c(C=C2C=CC=N2)c(=O)[nH]c1=S`?
HePTP inhibitor: 103*

Results for COc1ccc(N2C(=O)/C(=C/c3ccc(I)o3)C(=O)NC2=S)cc1 ?
HePTP inhibitor: 101*

How did C=CCN1C(=O)/C(=C\c2cccn2-c2ccc([N+](=O)[O-])cc2)C(=O)NC1=S do in these assays?
HePTP inhibitor: 102*

Results for Oc1ccc(/C=N/NP(=S)(c2ccccc2)c2ccccc2)c(O)c1O ?
PLAP act: 2.4*; E coli WT exp: 26

How did Cn1c(O)c(/C=C2\C=CC=N2)c(=O)[nH]c1=O do in these assays?
HePTP inhibitor: 8

Screening results (PubChem)
